{
  "source": "the supplement of paper PMC13172266",
  "note": "Where a name gives a salt, the structure may show the parent alone.",
  "data": [
    {"system": "U2932 parental", "assay": "cell proliferation relative to vehicle (% of vehicle); higher = less growth inhibition", "details": "500 nM; 72 h", "in_short": "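A library of 348 targeted inhibitors was screened against the ABC-DLBCL cell line U2932, using parental cells and two clones made resistant to an ETS-targeting agent through repeated exposure over almost a year. The cells were cultured at 37°C and 5% CO2 in medium containing 10% FBS and treated at 500 nM or 50 nM for 72 h, after which MTT was added for 4 h, stopped with 25% SDS, and absorbance was read on a Cytation 3. Proliferation is given as the percentage of proliferating cells relative to the vehicle, DMSO.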", "values": [
      {"compound": "CCCCCOC(=O)Nc1nc(=O)n([C@@H]2O[C@H](C)[C@@H](O)[C@H]2O)cc1F", "note": "[Capecitabine]", "cell proliferation": 98.3},
      {"compound": "C[C@H](Nc1ncnc2nc[nH]c12)c1cc2cccc(Cl)c2c(=O)n1-c1ccccc1", "cell proliferation": 108},
      {"compound": "Cc1cc(Nc2cc(N3CCN(C)CC3)nc(/C=C/c3ccccc3)n2)n[nH]1", "note": "[ENMD-2076 L-(+)-Tartaric acid]", "cell proliferation": 47.6},
      {"compound": "Cn1cc(CNCC2CCN(c3ncc(C(=O)NO)cn3)CC2)c2ccccc21", "cell proliferation": 0.113},
      {"compound": "Cc1ccc(C(=O)N(CCCN)[C@@H](c2nc3cc(Cl)ccc3c(=O)n2Cc2ccccc2)C(C)C)cc1", "cell proliferation": 10.2},
      {"compound": "NCC(=O)Nc1ccc(-n2nc(C(F)(F)F)cc2-c2ccc3c(ccc4ccccc43)c2)cc1", "cell proliferation": 82.4},
      {"compound": "CC[C@@]1(O)C(=O)OCc2c1cc1n(c2=O)Cc2cc3c(CN(C)C)c(O)ccc3nc2-1", "note": "[Topotecan HCl]", "cell proliferation": 2.71},
      {"compound": "COc1ccc(S(=O)(=O)N(CCO)c2ccccc2CN(C)C/C=C/c2ccc(Cl)cc2)cc1", "note": "[KN-93 Phosphate]", "cell proliferation": 89.6},
      {"compound": "CC[C@@H]1C(=O)N(C)c2cnc(Nc3ccc(C(=O)NC4CCN(C)CC4)cc3OC)nc2N1C1CCCC1", "cell proliferation": 20.4},
      {"compound": "CC(C)(C)c1nc(-c2cccc(NS(=O)(=O)c3c(F)cccc3F)c2F)c(-c2ccnc(N)n2)s1", "cell proliferation": 93},
      {"compound": "CC(C)CCN1c2nc(Nc3cc(F)c(O)c(F)c3)ncc2N(C)C(=O)C1C", "note": "(centres undefined)", "cell proliferation": 97.3},
      {"compound": "CN1C(=O)C(Cc2c[nH]c3ccccc23)NC1=S", "note": "(centres undefined) [Necrostatin-1]", "cell proliferation": 94.8},
      {"compound": "CN(CCOc1ccc(CC2SC(=O)NC2=O)cc1)c1ccccn1", "note": "(centres undefined) [Rosiglitazone]", "cell proliferation": 95.2},
      {"compound": "CC(C)C[C@H](NC(=O)[C@H](CCc1ccccc1)NC(=O)CN1CCOCC1)C(=O)N[C@@H](Cc1ccccc1)C(=O)N[C@@H](CC(C)C)C(=O)[C@@]1(C)CO1", "note": "[Carfilzomib (PR-171)]", "cell proliferation": -1.99},
      {"compound": "Cn1cc(-c2ccc3c(c2)CCN3C(=O)Cc2cccc(C(F)(F)F)c2)c2c(N)ncnc21", "cell proliferation": 105},
      {"compound": "Cc1cc(C(C)Nc2ccccc2)c2nc(N3CCOCC3)cc(=O)n2c1", "note": "(centres undefined)", "cell proliferation": 92.9},
      {"compound": "Oc1nc(-c2ccc(C(F)(F)F)cc2)nc2c1CSCC2", "cell proliferation": 98.2},
      {"compound": "Cn1cnc([N+](=O)[O-])c1Sc1ncnc2[nH]cnc12", "note": "[Azathioprine]", "cell proliferation": 103},
      {"compound": "Cn1cncc1[C@@](N)(c1ccc(Cl)cc1)c1ccc2c(c1)c(-c1cccc(Cl)c1)cc(=O)n2C", "note": "[Tipifarnib]", "cell proliferation": 62.5},
      {"compound": "CO[C@@H](C(=O)N1Cc2[nH]nc(NC(=O)c3ccc(N4CCN(C)CC4)cc3)c2C1)c1ccccc1", "cell proliferation": 69.5},
      {"compound": "CC(C)(C)c1cc(NC(=O)Nc2ccc(-c3cn4c(n3)sc3cc(OCCN5CCOCC5)ccc34)cc2)no1", "note": "[Quizartinib (AC220)]", "cell proliferation": 102},
      {"compound": "O=C(NCCCNc1nc(Nc2cccc(NC(=O)N3CCCC3)c2)ncc1I)c1cccs1", "cell proliferation": 92.1},
      {"compound": "N#C/C(=C(/N)Sc1ccc(N)cc1)c1ccccc1C(F)(F)F", "cell proliferation": 99.2},
      {"compound": "Oc1ccc(-c2nc(-c3ccc(F)cc3)c(-c3ccncc3)[nH]2)cc1", "cell proliferation": 99.2},
      {"compound": "COc1ccc(F)c(F)c1C(=O)c1cnc(NC2CCN(S(C)(=O)=O)CC2)nc1N", "cell proliferation": 63.3},
      {"compound": "Cc1nc(-c2ccc(OCC(C)C)c(C#N)c2)sc1C(=O)O", "note": "[Febuxostat]", "cell proliferation": 103},
      {"compound": "COc1cccc(-c2cc(F)ccc2C2Cc3nc(N)nc(C)c3C(=O)N2)n1", "note": "(centres undefined)", "cell proliferation": 6.37},
      {"compound": "CC(C)C(=O)Nc1ccc([N+](=O)[O-])c(C(F)(F)F)c1", "note": "[Flutamide]", "cell proliferation": 87.6},
      {"compound": "CN(C)CCOc1ccc(-c2nc(-c3ccncc3)c(-c3ccc4c(c3)CC/C4=N\\O)[nH]2)cc1", "cell proliferation": 94.8},
      {"compound": "Nc1nc(F)nc2c1ncn2[C@@H]1O[C@H](COP(=O)(O)O)[C@@H](O)[C@@H]1O", "note": "[Fludarabine Phosphate]", "cell proliferation": 93.7},
      {"compound": "COc1ccc(C2=N[C@@H](c3ccc(Cl)cc3)[C@@H](c3ccc(Cl)cc3)N2C(=O)N2CCNC(=O)C2)c(OC(C)C)c1", "note": "[Nutlin-3a]", "cell proliferation": 104},
      {"compound": "CCS(=O)(=O)N1CC(CC#N)(n2cc(-c3ncnc4[nH]ccc34)cn2)C1", "cell proliferation": 105},
      {"compound": "CCc1nc(-c2cccc(C)c2)c(-c2ccnc(NC(=O)c3ccccc3)c2)s1", "cell proliferation": 101},
      {"compound": "CNCc1ccc(-c2[nH]c3cc(F)cc4c3c2CCNC4=O)cc1", "cell proliferation": 93.4},
      {"compound": "CCCCOc1c(C(=O)c2c(F)cc(C)cc2F)c[nH]c2nncc1-2", "cell proliferation": 77.1},
      {"compound": "CC[C@H](NC(=O)[C@H](C)NC)C(=O)N1C[C@@H](O)C[C@H]1Cc1c(-c2[nH]c3cc(F)ccc3c2C[C@@H]2C[C@H](O)CN2C(=O)[C@H](CC)NC(=O)[C@H](C)NC)[nH]c2cc(F)ccc12", "note": "[Birinapant]", "cell proliferation": 101},
      {"compound": "O=C(/C=C/c1ccc(CN(CCO)CCc2c[nH]c3ccccc23)cc1)NO", "note": "[LAQ824 (Dacinostat)]", "cell proliferation": 0.789},
      {"compound": "COc1ccc(-n2c(SCCCN3C(=O)c4cccc5cccc(c45)C3=O)nnc2-c2ccncc2)cc1", "cell proliferation": 94.5},
      {"compound": "CO[C@H]1C[C@@H]2CC[C@@H](C)[C@@](O)(O2)C(=O)C(=O)N2CCCC[C@H]2C(=O)O[C@H]([C@H](C)C[C@@H]2CC[C@@H](O)[C@H](OC)C2)CC(=O)[C@H](C)/C=C(\\C)[C@@H](O)[C@@H](OC)C(=O)[C@H](C)C[C@H](C)/C=C/C=C/C=C/1C", "note": "[Rapamycin (Sirolimus)]", "cell proliferation": 58.9}
    ]}
  ]
}
